Assay results published in the supplement of paper PMC10681739.

The sequences below were run against T1, ETS1 (UniProt P14921) (assay: ETS1 binding intensity (PBM fluorescence), ETS1 alone (arbitrary fluorescence units); higher = stronger binding). Details: ETS1 concentration 1 nM; RUNX1 concentration 0 nM.
T1 sequence: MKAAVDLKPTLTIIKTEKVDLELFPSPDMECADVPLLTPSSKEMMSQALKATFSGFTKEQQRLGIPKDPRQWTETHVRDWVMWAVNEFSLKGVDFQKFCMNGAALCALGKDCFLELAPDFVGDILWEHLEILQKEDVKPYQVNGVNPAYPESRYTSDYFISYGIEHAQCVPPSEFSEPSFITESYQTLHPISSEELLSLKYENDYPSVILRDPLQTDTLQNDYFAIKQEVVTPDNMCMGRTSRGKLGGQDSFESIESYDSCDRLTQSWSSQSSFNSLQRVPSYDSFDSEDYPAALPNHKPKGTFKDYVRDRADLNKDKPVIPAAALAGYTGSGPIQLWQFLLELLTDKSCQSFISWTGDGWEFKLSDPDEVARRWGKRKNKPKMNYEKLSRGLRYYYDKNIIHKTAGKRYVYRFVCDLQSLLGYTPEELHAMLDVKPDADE

Sequence | ETS1 binding intensity
TTTGCTGCAGAAGGATGTGGTTTATTCAGGTTTGAC | 676
AGGTGGGAGGAAGTTCCTACCCCGGCGCGGTGTGCA | 625
CGACGTCACTTCCGCTGGTTCAAGCACCGCGAGACT | 1900
GCAGGACTCCAGGAAGCCCGCGCAGCCGCAAAAAGC | 597
CGGCACCCTCCTTCCTCCCTGCCAACCGCCTCCACC | 556
TAAACGTCAGCTTCCTTTGTGGCTTACCCTCCCGCC | 495
GCTATCCCCGCCCCTTCCTGTGGGCTGGCGCCCGAT | 482
GGCGCCTCTTTCCGCCCCCGCCCACAATCGAGCGCA | 535
CCTCCAGGAAGCGATAAGTGACTGTGGTGGAGAGAG | 663
ATGACTCATTTCCTCACTCTCTACTCCCACAGAACC | 606
TGATGCAGGAAGGGGTGGAGTCACCACAGGAGGTAG | 827
AAGGACCGACCCGTTTTCCGCCCGCAGCGGAGCTTG | 439
TTGGAGACACACAAAGGATGTGGGCTGTGCGTGTGT | 1380
TGGGGGCGGAAGCCTAAACCCCTCCCGCAGCCAGTC | 625
ATGTAAACAAGGATGTGAGTTCTGCGGCCACACTCT | 448
GCACGCGCCGGGCGGAACCCACAGGCCTGGAAGCGA | 537
ATAAAGGATGTACAGTATTTAGAGAACAGTGGTTAA | 553
CTCCTGAGGAAGTAGTTACAGACACCACAGCGGAGG | 511
CCAGAGCAGGATGTTCTGCTGTGGCTAGATAAGCCC | 907
TTTATCCTTATTTCCTGGCTTCGCCCACAAGCACAG | 599

Sequence | ETS1 binding intensity
GTCCCCCTTCCGGCTGCAGGTTGAGGTTTGGAACCT | 511
GCACCATCTCCCGACTTCCGCGGTGTCCCAGGTCCT | 559
TGGCAGGATGCCGTTAAATATGTAACCACATGTCTC | 500
AGAATTACCAGGAAGCCGAGCGCTGCGGGCTAGCGG | 518
GGCTTTTCCGGGATCCCTTTCGCCTCATCACCGCAG | 522
GTGCAGGCAATGAGGATGTTGTGGGGGAGACAGGGA | 746
CTATATCACATCCTTTCTCTGACCGCGCTGACTTCG | 452
CTGTGGCCTAGAAGCTTCCTGCCGCAGCTCTGAGGA | 534
TCCAGGATGTGCTGAACCTCCAGAAACCACCGGCTT | 436
CTGGCTACAGGAAAAACAAAGTCAAACCACAGCACT | 473
CTGCGCTTCCGCTTCACCCGGAGTACAGCGGTCCTG | 842
CTCCGGGAACAGCGGAAAAGGGACCGCATGAACCTC | 900
GGTCCAGGAAGACGTCAAGGGCTTGGTTTTGTAAAC | 505
AAGCCCTAGAGGAAATTAGTACGTAACCACCTTCTG | 540
GTCTTCACATGTAGGGGAAGTGGGTTAGCGTAGGAG | 951
GAACACGGAAACACTGAGCTTTTACTTTGACCACAC | 572
AATTCCCAGGAAGCACTCGGCAGCCACAAACTGATG | 539
TCAGGAAGTGGTGTGACCAGCATGTGAACCGCGGCA | 681
GAATCACCATTTCCTCACTCCCACACAACCATGTTG | 485
CTGCTTCGGCCCGGCTTCCGCCCACAGTCAACTGCC | 825

These sequences were tested against T1, ETS1 (assay: ETS1 binding intensity (PBM fluorescence) in presence of RUNX1, normalised to ETS1-only experiment (arbitrary fluorescence units); higher = stronger binding). Details: ETS1 concentration 1 nM; RUNX1 concentration 25 nM.

Sequence | ETS1 binding intensity
TTTGCTGCAGAAGGATGTGGTTTATTCAGGTTTGAC | 3620
AGGTGGGAGGAAGTTCCTACCCCGGCGCGGTGTGCA | 620
CGACGTCACTTCCGCTGGTTCAAGCACCGCGAGACT | 1500
GCAGGACTCCAGGAAGCCCGCGCAGCCGCAAAAAGC | 1350
CGGCACCCTCCTTCCTCCCTGCCAACCGCCTCCACC | 696
TAAACGTCAGCTTCCTTTGTGGCTTACCCTCCCGCC | 582
GCTATCCCCGCCCCTTCCTGTGGGCTGGCGCCCGAT | 489
GGCGCCTCTTTCCGCCCCCGCCCACAATCGAGCGCA | 399
CCTCCAGGAAGCGATAAGTGACTGTGGTGGAGAGAG | 620
ATGACTCATTTCCTCACTCTCTACTCCCACAGAACC | 464
TGATGCAGGAAGGGGTGGAGTCACCACAGGAGGTAG | 952
AAGGACCGACCCGTTTTCCGCCCGCAGCGGAGCTTG | 457
TTGGAGACACACAAAGGATGTGGGCTGTGCGTGTGT | 1780
TGGGGGCGGAAGCCTAAACCCCTCCCGCAGCCAGTC | 627
ATGTAAACAAGGATGTGAGTTCTGCGGCCACACTCT | 763
GCACGCGCCGGGCGGAACCCACAGGCCTGGAAGCGA | 803
ATAAAGGATGTACAGTATTTAGAGAACAGTGGTTAA | 485
CTCCTGAGGAAGTAGTTACAGACACCACAGCGGAGG | 491
CCAGAGCAGGATGTTCTGCTGTGGCTAGATAAGCCC | 916
TTTATCCTTATTTCCTGGCTTCGCCCACAAGCACAG | 625

Sequence | ETS1 binding intensity
GTCCCCCTTCCGGCTGCAGGTTGAGGTTTGGAACCT | 560
GCACCATCTCCCGACTTCCGCGGTGTCCCAGGTCCT | 434
TGGCAGGATGCCGTTAAATATGTAACCACATGTCTC | 1250
AGAATTACCAGGAAGCCGAGCGCTGCGGGCTAGCGG | 631
GGCTTTTCCGGGATCCCTTTCGCCTCATCACCGCAG | 301
GTGCAGGCAATGAGGATGTTGTGGGGGAGACAGGGA | 732
CTATATCACATCCTTTCTCTGACCGCGCTGACTTCG | 481
CTGTGGCCTAGAAGCTTCCTGCCGCAGCTCTGAGGA | 505
TCCAGGATGTGCTGAACCTCCAGAAACCACCGGCTT | 684
CTGGCTACAGGAAAAACAAAGTCAAACCACAGCACT | 929
CTGCGCTTCCGCTTCACCCGGAGTACAGCGGTCCTG | 713
CTCCGGGAACAGCGGAAAAGGGACCGCATGAACCTC | 1470
GGTCCAGGAAGACGTCAAGGGCTTGGTTTTGTAAAC | 448
AAGCCCTAGAGGAAATTAGTACGTAACCACCTTCTG | 844
GTCTTCACATGTAGGGGAAGTGGGTTAGCGTAGGAG | 1260
GAACACGGAAACACTGAGCTTTTACTTTGACCACAC | 440
AATTCCCAGGAAGCACTCGGCAGCCACAAACTGATG | 483
TCAGGAAGTGGTGTGACCAGCATGTGAACCGCGGCA | 1110
GAATCACCATTTCCTCACTCCCACACAACCATGTTG | 417
CTGCTTCGGCCCGGCTTCCGCCCACAGTCAACTGCC | 694
